The source of these data is PubChem BioAssay (NCI).

Some test systems named below: NCI-H23 lung; NCI-H226 lung; NCI-H322M lung; HOP-62 NSCLC; NCI-H460 lung; HOP-92 NSCLC; NCI-H522 lung; A549/ATCC NSCLC; 786-0 renal; COLO 205 colon.
Assay in all cases: NCI-60 one-dose screen, 48 h (100 = growth as untreated, 0 = no growth, -100 = all killed)
Holding throughout (settings): 10 µM unless noted

This is part of a sample that, as a whole, favours compounds with a hit. Of some 83,000 tested, about 20% had one in any assay.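 The test compound was applied at a single concentration to cells in 96-well plates for 48 hours, and percent growth was recorded.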 Values without a mark were called inactive. Calls of active or inactive are those of the source. Rule for the calls: active = growth percent below 10; inactive = the rest.

For the compound `CCOP(=O)(OCC)c1nc(-c2ccccc2)oc1NCc1cccnc1`, the growth with NCI-H23 lung was 102%; in the assay on NCI-H226 lung, 104%; in the assay with NCI-H322M lung, 106%; with HOP-62 NSCLC, 100%; with NCI-H460 lung, 107%; with HOP-92 NSCLC, 114%. In addition, the growth in the assay on NCI-H522 lung was 92.8%; in the assay on A549/ATCC NSCLC, 104%; in the assay on 786-0 renal, 104%; with COLO 205 colon, 117%.
For `COc1ccc(-c2nnc(-c3ccc4c(c3)nc(-c3ccncc3)n4C3CCCCC3)o2)cc1`, the growth is 72.8% in the assay with NCI-H23 lung; 63.6% in the assay with NCI-H226 lung; 82% in the assay with NCI-H322M lung; 67.7% in the assay with HOP-62 NSCLC; 73.7% in the assay on NCI-H460 lung; 44.8% with HOP-92 NSCLC. Moreover, the growth was 61.4% in the assay with NCI-H522 lung, 59.2% in the assay on A549/ATCC NSCLC, 66.3% in the assay with 786-0 renal and 59.2% in the assay on COLO 205 colon.
Consider `COc1ccc(/C(C)=C(/c2ccc(OCCCN(C)C)cc2)c2ccc(OC(=O)Cc3ccccc3)cc2)cc1`, for which the growth in the assay with NCI-H23 lung was 76.4%; in the assay with NCI-H226 lung, 91.5%; with NCI-H322M lung, 98.3%; in the assay on HOP-62 NSCLC it was 83.3%; in the assay with NCI-H460 lung, 70.8%; in the assay on HOP-92 NSCLC, 50.5%. Besides, the growth in the assay with NCI-H522 lung was 57.5%; in the assay on A549/ATCC NSCLC, 58.4%; with 786-0 renal, 71.6%; in the assay with COLO 205 colon it was 76.1%.
As to `CN1CCN(C(=O)c2ccc(NC(=O)Nc3ccc(-c4nc(N5CCOCC5)c5cccn5n4)cc3)cc2)CC1`, the growth with NCI-H23 lung was 15.4%; with NCI-H226 lung, -6.51% (active); in the assay on NCI-H322M lung, -12% (active); in the assay with HOP-62 NSCLC, -13.5% (active); with NCI-H460 lung it was 7.17% (active); with HOP-92 NSCLC, -28.6% (active). The growth with NCI-H522 lung is 12.4%; with A549/ATCC NSCLC, 1.15% (active); in the assay on 786-0 renal, -20.1% (active); with COLO 205 colon, -11.4% (active).
Regarding `CCOC(=O)c1cc2c(=O)oc3ccccc3c2oc1=O`, the growth was 112% in the assay on NCI-H23 lung; 101% with NCI-H226 lung; 100% in the assay on NCI-H322M lung; 120% in the assay on HOP-62 NSCLC; 111% with NCI-H460 lung; 49.4% with HOP-92 NSCLC. Also, the growth in the assay with NCI-H522 lung is 92.1%; with A549/ATCC NSCLC, 105%; in the assay with 786-0 renal it was 111%; with COLO 205 colon it was 129%.
Take `CCN1CCN(c2cc(C(=O)Nc3nc(-c4cc(OC)c(OC)c(OC)c4)cs3)cc(C(F)(F)F)c2)CC1`: the growth in the assay with NCI-H23 lung was 79.4%; in the assay with NCI-H226 lung, 86.8%; in the assay with NCI-H322M lung, 78%; in the assay with HOP-62 NSCLC it was 82.7%; in the assay with NCI-H460 lung, 57.3%; with HOP-92 NSCLC, 42.2%. The growth is 67.6% in the assay on NCI-H522 lung, 81.1% in the assay on A549/ATCC NSCLC, 49.1% in the assay with 786-0 renal and 58.2% in the assay with COLO 205 colon.
Turning to `Cc1ccc(CNc2ccc(Cl)cc2NCc2ccc(C)c(O)c2)cc1O`, the growth with NCI-H23 lung is 3.7% (active); in the assay on NCI-H226 lung, 85.7%; in the assay on NCI-H322M lung, 17.6%; in the assay with HOP-62 NSCLC, 40.5%; with NCI-H460 lung, 2.22% (active); with HOP-92 NSCLC, -11% (active). Besides, the growth was 12.5% with NCI-H522 lung, 21% in the assay on A549/ATCC NSCLC, 23% in the assay with 786-0 renal and 90.2% in the assay on COLO 205 colon.
Take `Oc1c(Cl)cc(Cl)c2ccc(Cn3cc(-c4ccc(C(F)(F)F)cc4)nn3)nc12`: the growth is 83% in the assay with NCI-H23 lung; 84.2% in the assay on NCI-H226 lung; 96% in the assay on NCI-H322M lung; 99.5% with HOP-62 NSCLC; 98.8% with NCI-H460 lung; 40.5% in the assay on HOP-92 NSCLC. Further, the growth was -30.1% (active) with NCI-H522 lung, 96.1% in the assay with A549/ATCC NSCLC, 95.1% in the assay on 786-0 renal and 83% with COLO 205 colon.
In the case of `CS(=O)(=O)C1=CN(CCO)C(=O)N2CCCN=C12`, the growth was 95.7% in the assay with NCI-H23 lung; 96.6% in the assay with NCI-H226 lung; 93.1% with NCI-H322M lung; 92.4% in the assay with HOP-62 NSCLC; 102% in the assay on NCI-H460 lung; 101% in the assay on HOP-92 NSCLC. Also, the growth was 94.8% with NCI-H522 lung, 98.7% in the assay with A549/ATCC NSCLC, 99.5% in the assay on 786-0 renal and 97.8% in the assay with COLO 205 colon.
Regarding `COC(C(=O)[C@@H](O)[C@@H](C)O)[C@@H]1Cc2cc3cc(O[C@H]4C[C@@H](O[C@H]5C[C@@H](O)[C@H](O)C(C)O5)[C@H](O)C(C)O4)c(C)c(O)c3c(O)c2C(=O)[C@H]1O[C@H]1C[C@@H](O[C@H]2C[C@@H](O[C@H]3C[C@@H](O)[C@H](OC)C(C)O3)[C@@H](O)C(C)O2)[C@H](O)C(C)O1` (stereo not given in full), the growth in the assay on NCI-H23 lung is -30.6% (active); with NCI-H226 lung it was 7.45% (active); in the assay with NCI-H322M lung, 5.34% (active); with HOP-62 NSCLC, -6.87% (active); in the assay with NCI-H460 lung it was 9.27% (active); with HOP-92 NSCLC, -2.22% (active). Besides, the growth in the assay on NCI-H522 lung is -26.8% (active); in the assay on A549/ATCC NSCLC, 3.24% (active); in the assay on 786-0 renal, 4.65% (active); in the assay with COLO 205 colon it was -44.4% (active).
For `c1cnc2[nH]cc(-c3csc(-c4cn(CCCN5CCOCC5)c5ccccc45)n3)c2c1`, the growth with NCI-H23 lung was 68.1%; in the assay on NCI-H226 lung, 61.5%; in the assay on NCI-H322M lung, 80.2%; in the assay with HOP-62 NSCLC it was 48.7%; in the assay on NCI-H460 lung, 45.4%; in the assay on HOP-92 NSCLC it was 12%. The growth was 56.9% with NCI-H522 lung, 54.4% in the assay on A549/ATCC NSCLC, 28.4% in the assay with 786-0 renal and 31.2% in the assay with COLO 205 colon.
Regarding `CC(=O)[C@@H]1CCC=C2CC[C@]3(C)[C@@H](CC[C@@H]4[C@@]5(C)CCCNC(C)(C)[C@@H]5CC[C@]43C)[C@H]21`, the growth is -58.8% (active) in the assay on NCI-H23 lung; 23.2% with NCI-H226 lung; -42.3% (active) with NCI-H322M lung; -63.5% (active) in the assay on HOP-62 NSCLC; -34.6% (active) with NCI-H460 lung; -32.5% (active) with HOP-92 NSCLC. For the same compound, the growth was -74.1% (active) in the assay with NCI-H522 lung, -78.1% (active) with A549/ATCC NSCLC, -89.5% (active) in the assay on 786-0 renal and -81% (active) in the assay on COLO 205 colon.
On to `O=S(=O)(NCCCNc1nccc(-c2c(-c3ccc(F)c(O)c3)nc3occn23)n1)c1ccccc1`, for which the growth in the assay on NCI-H23 lung was 84.1%; with NCI-H226 lung it was 115%; in the assay on NCI-H322M lung, 98.5%; in the assay with HOP-62 NSCLC it was 102%; in the assay with NCI-H460 lung, 75.7%; with HOP-92 NSCLC, 71%. The growth in the assay with NCI-H522 lung is 75.6%; in the assay on A549/ATCC NSCLC it was 88.1%; with 786-0 renal, 123%; in the assay with COLO 205 colon, 48.6%.
Turning to `C=C1C(=O)O[C@H]2[C@H]1CC/C(COC(=O)NCc1cc[nH]c1)=C\CC[C@@]1(C)O[C@@H]21`, the growth is 85.8% with NCI-H23 lung; 68.5% in the assay with NCI-H226 lung; 89.5% in the assay with NCI-H322M lung; 87.3% in the assay on HOP-62 NSCLC; 68.5% with NCI-H460 lung; 37.2% with HOP-92 NSCLC. For the same compound, the growth was -8.14% (active) in the assay on NCI-H522 lung, 86.7% in the assay on A549/ATCC NSCLC, 49.5% in the assay with 786-0 renal and 31.2% in the assay on COLO 205 colon.
As to `O=C1Nc2ccccc2[C@]12CC(c1ccccc1)=NN2`, the growth is 64.3% with NCI-H23 lung; 77.7% in the assay on NCI-H226 lung; 59.6% in the assay on NCI-H322M lung; 59.6% with HOP-62 NSCLC; 21.5% with NCI-H460 lung; 30.8% with HOP-92 NSCLC. The growth with NCI-H522 lung was 39.4%; in the assay with A549/ATCC NSCLC it was 44.3%; with 786-0 renal, 50.7%; in the assay on COLO 205 colon it was 3.6% (active).
Turning to `O=C1/C(=C/c2ccc(Cl)cc2)COc2ccc(O)c(O)c21`, the growth is 42.3% with NCI-H23 lung; 90.6% with NCI-H226 lung; 37.5% in the assay with NCI-H322M lung; -22.7% (active) with HOP-62 NSCLC; 31.1% in the assay with NCI-H460 lung; -5.33% (active) with HOP-92 NSCLC. Also, the growth in the assay with NCI-H522 lung was -60.9% (active); in the assay on A549/ATCC NSCLC, 42.9%; in the assay with 786-0 renal, -80.8% (active); in the assay on COLO 205 colon it was 27.7%.
As to `C=C(C)[C@@H]1CC[C@]2(C(=O)NCC#CCN3CCN(C)CC3)CC[C@]3(C)[C@H](CC[C@@H]4[C@@](C)(CCC#N)[C@H](C(=C)C)CC[C@]43C)[C@@H]12`, the growth in the assay on NCI-H23 lung is 75.7%; with NCI-H226 lung it was 57.6%; in the assay with NCI-H322M lung it was 74.9%; with HOP-62 NSCLC, 65.6%; with NCI-H460 lung it was 26.4%; with HOP-92 NSCLC, 8.35% (active). The growth is 68.5% in the assay on NCI-H522 lung, 49.6% in the assay with A549/ATCC NSCLC, 54.5% in the assay on 786-0 renal and 57.8% in the assay on COLO 205 colon.
For `O=C(CSc1nnc2n1S(=O)(=O)c1ccccc1N2c1ccccc1)Nc1nc2ccc(F)cc2s1`, the growth in the assay with NCI-H23 lung was 80.3%; in the assay with NCI-H226 lung, 93.2%; in the assay with NCI-H322M lung it was 113%; in the assay on HOP-62 NSCLC, 82.3%; in the assay on NCI-H460 lung it was 106%; in the assay on HOP-92 NSCLC it was 88%. In addition, the growth in the assay with NCI-H522 lung was 87.2%; in the assay with A549/ATCC NSCLC it was 93.3%; in the assay with 786-0 renal, 96.2%; with COLO 205 colon it was 106%.
Take `COc1ccc(C2c3sc4c(F)cccc4c3Oc3nc[nH]c(=O)c32)cc1` (stereo not given): the growth in the assay on NCI-H23 lung was 78.4%; in the assay with NCI-H226 lung, 66.6%; in the assay on NCI-H322M lung it was 68.6%; with HOP-62 NSCLC it was 79.5%; in the assay on NCI-H460 lung it was 82.7%; in the assay with HOP-92 NSCLC, 59.4%. Also, the growth with NCI-H522 lung was 80.1%; in the assay with A549/ATCC NSCLC, 88.8%; in the assay on 786-0 renal it was 91.8%; with COLO 205 colon it was 108%.
As for `O=Cc1ccc([N+](=O)[O-])s1`, the growth is 93.2% in the assay with NCI-H23 lung; 105% in the assay on NCI-H226 lung; 98.4% with NCI-H322M lung; 105% with HOP-62 NSCLC; 106% in the assay on NCI-H460 lung; 103% in the assay on HOP-92 NSCLC. Also, the growth in the assay on NCI-H522 lung is 101%; with A549/ATCC NSCLC, 95.2%; in the assay with 786-0 renal, 108%; in the assay with COLO 205 colon, 107%.
